Experimental data as given in PubChem BioAssay (NCATS).
Records with an inconclusive call do not appear. The source holds several records for some structures; these can differ, active in one and inactive in another. Calls of active or inactive are those of the source. Calls follow the shape of the dose curve; as a rule, active = well fitted curve in the direction sought with a large enough effect; inconclusive = small, poorly fitted or top-dose-only effect, or another doubt; inactive = no such curve, though single readings can be large; an effect the other way counts as inactive or inconclusive.

Experiments:
[1] = target: Glutathione peroxidase 1 (Homo sapiens) (UniProt P07203); test: Primary qHTS Assay for Inhibitors of Recombinant Selenoprotein Glutathione Peroxidase 1 (GPX1) (AID 1845191); also: nearly all actives have a fitted effect of over 65% in size; as to activity, negative = inhibition: % is scaled to controls: 0 for no effect and ±100 for the full control effect
Method in brief: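 GPX1 10 nM, GR 100 nM, GSH 1 mM, NADPH 0.5 mM, CHP 0.5 mM (final). 30-min cpd preincubation, RT. Ex340/Em450 read t=0, t=15 min.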

[2] = target: Phospholipid hydroperoxide glutathione peroxidase GPX4 (Homo sapiens) (UniProt P36969); test: Primary qHTS Assay for Inhibitors of Recombinant Selenoprotein Glutathione Peroxidase 4 (GPX4) (AID 1845192); also: nearly all actives have a fitted effect of over 65% in size; also: potency is read from the fitted curve at half-maximal effect
Method in brief: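 qHTS, GR-coupled: GPX4 200 nM + cpd 30 min RT → GSH 1 mM, NADPH 0.5 mM, GR 100 nM → CHP 0.5 mM start; fluor 340/450 at t0 and t15 min; no-enzyme wells as control.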

[3] = target: Luciferin 4-monooxygenase (Photinus pyralis) (UniProt P08659); test: Primary firefly luciferase (FLuc) qHTS assay for identification of artifact compounds. (AID 1845220); also: nearly all actives have a fitted effect of over 60% in size; also: potency is read from the fitted curve at half-maximal effect
Method in brief: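 Reaction readout was CCD-imaged luminescence, taken 5 min after adding 10 nM purified firefly enzyme to compound-treated wells holding 10 uM luciferin and ATP in pH 7.6 buffer.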

[4] = Primary fluorescence-based thiol-reactive (MSTI) qHTS assay for identification of artifact compounds. (AID 1845221);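 also: series mostly up to about 54 µM; thiol-reactive compounds lower the probe fluorescence signal; nearly all actives have a fitted effect of over 65% in size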
Method in brief: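 Probe: MSTI 4 uM, PBS pH 7.4, 2% DMSO. Incubation 1 h, RT, light-protected. Readout fluorescence 525/598 nm.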

[5] = tested on: Nanoluciferase (engineered Oplophorus gracilirostris luciferase); test: Primary Nanoluciferase (NLuc) qHTS assay for identification of artifact compounds. (AID 1845222);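 also: NLuc secreted into diluted conditioned medium of S16 cells; series mostly up to about 54 µM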
Method in brief: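 Concentration-response data were obtained by luminescence after 5 min with Nano-Glo substrate at 1:100. The enzyme was diluted S16 NLuc-expressing cell medium, preincubated with compound for 15 min at RT. Curves were fitted with a 4-parameter Hill model.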

[6] = Primary redox qHTS assay for identification of artifact compounds. (AID 1845223)
Method in brief: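 Redox-cycling detection via DTT (250 uM final) oxidation coupled to Amplex Red (25 uM)/HRP (250 mU/mL) in HBSS. 15 min preincubation plus 30 min after DTT, room temperature. Ex/Em 525/598 nm; 4-parameter Hill fit against DMSO and 10 uM DA3003.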

[7] = Quantitative High-Throughput drug screen in 47 multiple myeloma cell lines against the NCATS MIPE library collection: FR4_PLB cell viability assay (AID 1918924; also: nearly all actives have a fitted effect of over 35% in size; also: potency is read from the fitted curve at half-maximal effect)
Method in brief: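 Relative luminescence from CellTiter-Glo served as the viability signal, referenced to DMSO-treated (100%) and cell-free medium (0%) controls. Treatment lasted 48 hours at 37C with 500 cells per well.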

[8] = Quantitative High-Throughput drug screen in 47 multiple myeloma cell lines against the NCATS MIPE library collection: Delta47_JCRB cell viability assay (AID 1918925; also: nearly all actives have a fitted effect of over 45% in size; also: potency is read from the fitted curve at half-maximal effect)
Method in brief: (§1)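 We plated 500 myeloma cells per well, pinned in MIPE 4.0 compounds, and incubated for 48 hours at 37C. ATP was then quantified with CellTiter-Glo, with DMSO and media-only wells defining 100% and 0%.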

[9] = Quantitative High-Throughput drug screen in 47 multiple myeloma cell lines against the NCATS MIPE library collection: EJM_DSMZ cell viability assay (AID 1918926; also: nearly all actives have a fitted effect of over 30% in size; also: potency is read from the fitted curve at half-maximal effect)
Method in brief: as §1

[10] = Quantitative High-Throughput drug screen in 47 multiple myeloma cell lines against the NCATS MIPE library collection: AMO1_DSMZ cell viability assay (AID 1918927; also: nearly all actives have a fitted effect of over 30% in size; also: potency is read from the fitted curve at half-maximal effect)
Method in brief: as §1

[11] = Quantitative High-Throughput drug screen in 47 multiple myeloma cell lines against the NCATS MIPE library collection: ARP1_JJKsccF8 cell viability assay (AID 1918928; also: nearly all actives have a fitted effect of over 40% in size; also: potency is read from the fitted curve at half-maximal effect)
Method in brief: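 CellTiter-Glo luminescence after 48 h exposure gives viability, scaled between DMSO-only (100%) and media-only (0%) controls. Library compounds are pinned onto 500 myeloma cells per well, incubated at 37C with 5% CO2.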

Sequence of Phospholipid hydroperoxide glutathione peroxidase GPX4 (Homo sapiens) (P36969 whole entry, looked up): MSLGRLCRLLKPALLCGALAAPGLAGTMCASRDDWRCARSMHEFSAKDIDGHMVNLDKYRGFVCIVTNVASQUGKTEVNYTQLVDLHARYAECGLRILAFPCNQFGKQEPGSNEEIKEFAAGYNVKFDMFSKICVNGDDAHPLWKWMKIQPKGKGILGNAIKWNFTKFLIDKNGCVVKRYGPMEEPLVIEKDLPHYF
Sequence of Glutathione peroxidase 1 (Homo sapiens) (P07203 whole entry, looked up): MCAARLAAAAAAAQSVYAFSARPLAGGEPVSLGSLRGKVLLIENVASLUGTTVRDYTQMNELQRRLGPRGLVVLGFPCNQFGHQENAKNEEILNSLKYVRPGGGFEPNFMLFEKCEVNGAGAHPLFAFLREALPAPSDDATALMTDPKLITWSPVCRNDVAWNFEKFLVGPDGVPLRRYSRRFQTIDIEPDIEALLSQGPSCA

CNC(=O)c1ccccc1Sc1ccc2c(/C=C/c3ccccn3)n[nH]c2c1
inactive: Potency [1] | Potency [2] | Potency [4] | outcome [5] | outcome [6]
active: Potency [3] 1.9 µM

COc1ccc([C@@H]2CC(=O)c3c(O)cc(O[C@@H]4O[C@H](CO[C@@H]5O[C@@H](C)[C@H](O)[C@@H](O)[C@@H]5O)[C@@H](O)[C@H](O)[C@@H]4O)cc3O2)cc1O
inactive: Potency [1] | Potency [2] | Potency [7] | Potency [8] | Potency [9] | Potency [10]

CN(C)C(=O)c1ccc(S(=O)(=O)c2ccc(NC(=O)[C@@](C)(O)C(F)(F)F)c(Cl)c2)cc1
inactive: Potency [1] | Potency [2] | Potency [3] | Potency [4] | outcome [5] | outcome [6]
active: Potency [8] 10.5 µM | Potency [9] 23.5 µM | Potency [10] 14.8 µM

CCOc1ccn(-c2ccc(F)cc2)c(=O)c1C(=O)Nc1ccc(Oc2ccnc(N)c2Cl)c(F)c1
inactive: Potency [1] | Potency [2] | Potency [3] | Potency [4] | outcome [5] | outcome [6]
active: Potency [7] 18.7 µM | Potency [10] 18.7 µM | Potency [11] 14.8 µM

COc1ccc(CCN2CCN(CCCc3ccccc3)CC2)cc1OC
inactive: Potency [1] | Potency [2] | Potency [3] | Potency [4] | outcome [5] | outcome [6] | Potency [7] | Potency [9]

CCCS(=O)(=O)Nc1ccc(F)c(C(=O)c2c[nH]c3ncc(Cl)cc23)c1F
active: Potency [10] 20.9 µM
inactive: Potency [1] | Potency [2] | Potency [3] | Potency [4] | outcome [5] | outcome [6] | Potency [9]

CCCc1nn(C)c2c(=O)[nH]c(-c3cc(S(=O)(=O)N4CCN(C)CC4)ccc3OCC)nc12
inactive: Potency [1] | Potency [2] | Potency [3] | Potency [4] | outcome [5] | outcome [6] | Potency [9] | Potency [10]

O=C(NOC[C@H](O)CO)c1ccc(F)c(F)c1Nc1ccc(I)cc1F
active: Potency [8] 0.0118 µM | Potency [10] 3.72 µM
inactive: Potency [1] | Potency [2] | Potency [3] | Potency [4] | outcome [5] | outcome [6] | Potency [7] | Potency [9]

COCCNCCCn1c(C(=O)CF)c(-c2ccc(C)cc2)c2c(N)ncnc21
inactive: Potency [1] | Potency [2] | Potency [8]
active: Potency [7] 13.2 µM | Potency [9] 4.18 µM

CC1(C)Cc2c(-c3ccccc3)c(-c3ccc(Cl)cc3)c(CC(=O)O)n2C1
inactive: Potency [1] | Potency [2] | Potency [3] | Potency [4] | outcome [5]

O=C(Nc1ccc(F)c(C(F)(F)F)c1)Nc1nnc(-c2ccncc2)s1
active: Potency [7] 3.32 µM | Potency [8] 2.96 µM | Potency [9] 5.9 µM
inactive: Potency [1] | Potency [2] | Potency [3] | Potency [4] | outcome [5] | outcome [6]

Cn1cc(-c2ccc3nnc(C(F)(F)c4ccc5ncccc5c4)n3n2)cn1
inactive: Potency [1] | Potency [2] | Potency [3] | Potency [4] | outcome [5] | Potency [7] | Potency [9]
active: Potency [10] 13.2 µM

COc1nc(-c2ccc3c(c2)OCO3)n(-c2ccc(NC(=O)CSc3ccccc3)cc2)n1
inactive: Potency [1] | Potency [2] | Potency [3] | Potency [4] | outcome [5] | outcome [6] | Potency [7] | Potency [8] | Potency [9]

Cc1cc2c(C(C)C)c(O)c(O)c(C=O)c2c(O)c1-c1c(C)cc2c(C(C)C)c(O)c(O)c(C=O)c2c1O
inactive: Potency [1]
10.1 µM (active) and inactive: Potency [2]
active: Potency [7] 10.5 µM | Potency [8] 8.33 µM | Potency [9] 20.9 µM

O=c1[nH]c(-c2ccc(C(F)(F)F)cc2)nc2c1CSCC2
inactive: Potency [1] | Potency [2] | Potency [3] | Potency [4] | outcome [5] | outcome [6] | Potency [7] | Potency [10]

CN(C(=O)c1ccc(F)cc1C(F)(F)F)C1CCN(c2nnc(-c3ccnn3C)c3ccccc23)CC1
inactive: Potency [1] | Potency [2] | Potency [3] | Potency [4] | outcome [5] | outcome [6]

COc1ccc(COc2cc3oc(=O)c4cc(C(C)O)ccc4c3cc2OC)cc1 (stereo unspecified)
active: Potency [7] 13.2 µM | Potency [8] 11.8 µM | Potency [9] 16.6 µM | Potency [10] 5.9 µM
inactive: Potency [1] | Potency [2]

COc1cc(F)c(F)c(Nc2ccc(I)cc2F)c1NS(=O)(=O)C1(C[C@H](O)CO)CC1
inactive: Potency [1] | Potency [2] | Potency [3] | Potency [4] | outcome [5] | outcome [6]

COc1ccc2c3n(c(=NC(=O)c4cccnc4)nc2c1OC)CCN3
inactive: activity, negative = inhibition [1] 0.782% [at 4.49 µM] | outcome [2] inactive [at 4.52 µM]
active: Potency [7] 16.6 µM | Potency [8] 2.09 µM | Potency [9] 7.43 µM | Potency [10] 18.7 µM | Potency [11] 2.64 µM

C[C@@H]1CN(Cc2ccc(F)cc2)[C@@H](C)CN1C(=O)c1cc2c(C(=O)C(=O)N(C)C)cn(C)c2cc1Cl
inactive: Potency [1] | Potency [2] | Potency [3] | Potency [4] | outcome [5] | outcome [6]
active: Potency [8] 9.35 µM | Potency [10] 29.6 µM

CC[C@@H](C)[C@H](NC(=O)[C@H](CC1CCCCC1)NC(=O)c1ccno1)C(=O)N1CCC2(CCc3ccccc32)CC1
inactive: Potency [1] | Potency [2] | Potency [3] | Potency [4] | outcome [5] | outcome [6] | Potency [10]
active: Potency [7] 13.2 µM

CCCCNc1cc(C(=O)O)cc(S(N)(=O)=O)c1Oc1ccccc1
inactive: Potency [1] | Potency [2] | Potency [7] | Potency [8] | Potency [9] | Potency [10]

Cc1ccnc(NS(=O)(=O)c2ccc(NC(=O)Nc3ccc(S(=O)(=O)Nc4nccc(C)n4)cc3)cc2)n1
active: Potency [10] 14.8 µM
inactive: Potency [1] | Potency [2] | Potency [3] | Potency [4] | outcome [6] | Potency [11]

Cc1n[nH]c(C)c1Cc1sc2c(c1C(=O)N1C[C@H](O)CO1)c(=O)n(C)c(=O)n2CC(C)C
inactive: Potency [1] | Potency [2] | Potency [3] | Potency [4] | outcome [5] | outcome [6] | Potency [7] | Potency [8] | Potency [9]
